From ChEMBL document CHEMBL2218924, “A broad activity screen in support of a chemogenomic map for kinase signalling research and drug discovery” (Biochem J, 2013)

These compounds were tested against Insulin receptor-related protein (Homo sapiens) (UniProt P14616). Settings: at 10 µM.
Sequence of Insulin receptor-related protein (Homo sapiens) (P14616 27-742 limits assumed): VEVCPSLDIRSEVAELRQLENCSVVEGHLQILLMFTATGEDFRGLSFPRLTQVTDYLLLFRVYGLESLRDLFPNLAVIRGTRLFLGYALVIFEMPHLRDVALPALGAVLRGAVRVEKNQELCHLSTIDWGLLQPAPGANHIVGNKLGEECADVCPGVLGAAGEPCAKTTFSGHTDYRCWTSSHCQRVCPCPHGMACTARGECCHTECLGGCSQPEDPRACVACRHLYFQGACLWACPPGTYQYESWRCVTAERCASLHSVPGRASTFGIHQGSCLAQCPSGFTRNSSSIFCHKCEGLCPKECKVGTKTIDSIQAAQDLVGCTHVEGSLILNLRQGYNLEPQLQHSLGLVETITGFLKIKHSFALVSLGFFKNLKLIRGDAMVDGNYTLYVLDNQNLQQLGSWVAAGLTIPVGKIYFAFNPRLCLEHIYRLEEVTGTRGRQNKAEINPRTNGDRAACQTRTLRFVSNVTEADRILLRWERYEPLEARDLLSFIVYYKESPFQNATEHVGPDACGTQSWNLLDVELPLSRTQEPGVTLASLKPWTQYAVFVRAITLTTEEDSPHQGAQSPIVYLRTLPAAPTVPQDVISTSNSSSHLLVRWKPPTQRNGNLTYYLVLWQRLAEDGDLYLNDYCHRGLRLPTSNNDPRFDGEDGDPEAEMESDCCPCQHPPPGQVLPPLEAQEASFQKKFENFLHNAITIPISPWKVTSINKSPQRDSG
Sequence of Insulin receptor-related protein (Homo sapiens) (P14616 747-1297 limits assumed): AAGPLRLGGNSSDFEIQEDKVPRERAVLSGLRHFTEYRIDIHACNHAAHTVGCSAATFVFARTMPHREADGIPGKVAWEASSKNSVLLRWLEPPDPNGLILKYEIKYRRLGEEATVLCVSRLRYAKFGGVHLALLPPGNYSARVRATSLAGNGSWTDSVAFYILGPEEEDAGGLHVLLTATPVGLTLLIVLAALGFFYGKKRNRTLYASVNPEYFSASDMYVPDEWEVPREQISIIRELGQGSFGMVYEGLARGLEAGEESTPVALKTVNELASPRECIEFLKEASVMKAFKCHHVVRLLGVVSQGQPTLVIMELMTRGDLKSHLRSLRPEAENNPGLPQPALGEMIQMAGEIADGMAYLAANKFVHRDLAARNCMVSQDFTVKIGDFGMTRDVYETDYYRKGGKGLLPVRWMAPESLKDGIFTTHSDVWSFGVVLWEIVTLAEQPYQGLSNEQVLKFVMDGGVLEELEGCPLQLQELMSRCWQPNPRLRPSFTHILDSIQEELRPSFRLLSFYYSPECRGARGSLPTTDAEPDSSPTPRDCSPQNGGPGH

Row | Structure (SMILES) | residual activity [%]
1 | Nc1nc(Nc2ccc(S(N)(=O)=O)cc2)nn1C(=O)c1c(F)cccc1F | 57
2 | COc1cc2nccc(Oc3ccc(NC(=O)Nc4cc(C)on4)c(Cl)c3)c2cc1OC | 29
3 | Nc1n[nH]c2nc3ccccc3nc12 | 86
4 | COc1cc2ncnc(Nc3cccc(Cl)c3)c2cc1OC | 102
5 | Cc1cc(C)c(/C=C2\C(=O)Nc3ccccc32)[nH]1 | 3
6 | CC(C)N(CCC(=O)c1ccc2ccccc2c1)Cc1ccccc1 | 82
7 | N#Cc1c(NC(=O)c2cccc3ccccc23)sc2c1CCCC2 | 72
8 | NC(=O)c1cccc(-c2cc(Nc3ccc(OC(F)(F)F)cc3)ncn2)c1 | 98
9 | Nc1ncnc2c1cnn2-c1ccccc1 | 93
10 | NC(=O)Nc1sc(-c2ccc(F)cc2)cc1C(N)=O | 3
11 | Cn1c2ccccc2c2c3c(c4c5ccccc5n(CCC#N)c4c21)CNC3=O | 53
12 | CC(C)(C)c1nc2c3ccc(F)cc3c3c(=O)[nH]ccc3c2[nH]1 | 52
13 | c1ccc(-c2cnc(Nc3ccc(OCCN4CCCC4)cc3)s2)cc1 | 65
14 | Oc1cccc(-c2nc(N3CCOCC3)c3oc4ncccc4c3n2)c1 | 84
15 | O=C(c1cc2cc(O)ccc2[nH]1)c1cc2cc(O)ccc2[nH]1 | 55
16 | O=C1NC(=O)C(c2cn(CCCn3ccnc3)c3ccccc23)=C1Nc1ccccc1 | 65
17 | O=C(c1ccccc1)c1ccc(N2CCOCC2)cc1O | 75
18 | COc1ccc(COc2ccc(Cc3cnc(N)nc3N)cc2OC)cc1 | 82
19 | O=c1cc(N2CCOCC2)oc2c(-c3ccccc3)cccc12 | 75
